USP7 inh – inhibitors of human USP7 deubiquitinase; purified USP7, Ub-rhodamine cleavage fluorescence; inhibition, % at 20 µM; 47,000 compounds, 0.3% hits; AID 1645854, 2021
USP8 block – inhibitors of human USP8 deubiquitinase; Ubiquitin carboxyl-terminal hydrolase 8 (Homo sapiens), P40818; inhibition, % at 20 µM; 47,000 compounds, 4.2% hits; purified USP8, Ub-rhodamine cleavage fluorescence, 30 min
USP10 inh – inhibitors of human USP10 deubiquitinase; Ubiquitin carboxyl-terminal hydrolase 10 (Homo sapiens), Q14694; purified USP10, Ub-rhodamine fluorescence, 60 min; inhibition, % at 20 µM; 47,000 compounds, 1.1% hits; AID 1645856, 2021
UCHL1 block – inhibitors of human UCHL1 deubiquitinase | Ubiquitin carboxyl-terminal hydrolase isozyme L1 (Homo sapiens), P09936 | purified UCHL1, Ub-rhodamine cleavage fluorescence | inhibition, % at 20 µM | 47,000 compounds, 0.2% hits | AID 1645859, 2021
* hit, by the source's call. Hits are enriched below; roughly 5% of the tested compounds scored in any of these assays. No stated cut-off is given here; in the data, active means inhibition above about 30%; inactive means the rest.

SMILES	USP7 inh	USP8 block	USP10 inh	UCHL1 block
COc1ccc(Sc2nc3ccccc3n3cnnc23)cc1	23	79*	7	12
O=C(CCc1nnc2n(Cc3ccccc3Cl)c(=O)c3ccccc3n12)NCc1ccccc1	7	47*	15	0
NC(c1c(O)ccc2ccccc12)P(=O)(O)O (centres undefined)	5	37*	-1	-1
O=C(Nc1cc(F)c2nc(N3CCOCC3)ccc2c1)C1CCCCC1	0	71*	-8	-2
Cc1cc(O)c2c(c1)C(=O)c1cc(O)cc(O)c1C2=O	-24	-14	0	-5
O=C(CCn1cnc2c(-c3ccccc3)noc2c1=O)NCc1ccc(F)cc1	-31	-6	2	2
Cc1cc(-c2cnc(N3CCSCC3)nc2[C@@H]2CCCO2)on1	-10	-19	0	0
Cc1ccc(CNC(=O)C2CCCN(c3ccc(N4CCOCC4)nn3)C2)cc1 (centres undefined)	-8	-34	1	-3
CC(=O)N1CCN(S(=O)(=O)c2ccc(Cl)cc2)CC2(CC(=O)N(C)C2)C1 (centres undefined)	2	-3	0	-1
O=c1ccc(-c2noc(-c3n[nH]c4ccccc34)n2)c[nH]1	-13	56*	0	-17
O=C(COc1ccc(F)cc1)Nc1cnc(-c2ccc(Cl)cc2)nc1	4	95*	7	7
CN1CCc2cc(C(CNC(=O)COc3ccc(Cl)cc3)N3CCCC3)ccc21 (centres undefined)	0	4	0	3
Cc1cccc(C(=O)Nc2cccc(SC(C(=O)Nc3ccc(O)c(C(=O)O)c3)c3ccccc3)c2)c1 (centres undefined)	27	88*	31*	25
Cc1ccc(C(=O)OCC(=O)NCC2CCCCC2)c(O)c1	-1	1	-1	-4
O=C(Cn1c(=O)n(CC2CCC(C(=O)NCCc3ccccc3)CC2)c(=O)c2ccccc21)Nc1ccccc1F (centres undefined)	-1	-7	-2	-5
Cc1ccc(NC(=O)c2cc(=O)n(C)c3c2c(=O)n(C)c(=O)n3C)cc1C	4	2	-3	-1
Cc1ccc(NC(=O)Nc2ccc(C)n(CC(=O)Nc3ccccc3)c2=O)cc1	20	45*	39*	2
O=C(NCc1ccc2c(c1)OCO2)c1c(O)c2cccnc2n(-c2ccccc2)c1=O	4	81*	-2	-4
O=C(O)c1c(CNC2CCCCCC2)c2ccccc2n1Cc1ccc(F)cc1	-177	-17	-8	45*
Cc1cccc(NC(=O)c2ccc3nn(CC(=O)NCCC4=CCCCC4)c(=O)n3c2)c1	5	21	-9	-2
O[C@H]1[C@H](NCc2cccc(C(F)(F)F)c2)[C@@H](c2cncnc2)C[C@H]1O	-25	61*	-5	11
Cc1nn(-c2ccccc2)c2[nH]c(=O)c(CNCc3ccc(F)cc3)cc12	3	56*	0	1
Cc1ccccc1NC(=O)CNc1nc(Nc2ccccc2)nc(Nc2ccccc2)n1	3	34*	0	1
C#CCNC(=O)CC[C@H]1CNC(=O)[C@@H]2[C@@H](CCN2C2CCCCC2)N1C	-7	42*	3	9
COc1ccc(-c2noc(N3CCC4(CC3)OCCO4)n2)cc1	4	20	2	1
SMILES	USP7 inh	USP8 block	USP10 inh	UCHL1 block
COc1cc(OC)c(OC)cc1CN1CCC2(CC1)Nc1ccccc1C1=NCCN12	1	-3	-5	-3
Cn1cc2c(n1)c(=O)n(Cc1ccc(F)cc1)c(=O)n2CC(=O)NCc1ccccc1	4	-48	5	1
c1coc(CNc2nc3ccccc3n3nnnc23)c1	-140	-331	-3	-154
Cc1nc2c(-c3ccc(Cl)cc3)c[nH]n2c(=O)c1Cc1ccccc1	-21	-126	65*	12
O=C(CCc1nnc2n(Cc3ccc(F)cc3)c(=O)c3ccccc3n12)NCCN1CCCC1	-131	-10	-6	-3
O=C(NC1CCCCCC1)c1cccc(S(=O)(=O)Nc2cc(C(F)(F)F)ccc2Cl)c1	2	26	53*	6
O=C(NCCC1=CCCCC1)c1cc2c(s1)CS(=O)(=O)C2	-2	-2	-1	1
COc1ccc(OC)c(NC(=O)C2CCCCN2S(=O)(=O)c2ccc(F)cc2)c1 (centres undefined)	3	22	6	6
